The campaign covered roughly 69,000 compounds. About 8,600 (12%) showed an effect of 50% or more. Only a selection was taken, and strong results are over-represented in it overall.

The experiment concerns Plasmodium berghei. Put plainly: Screen against P. berghei liver stage (PbLuc), transformed with Luciferase, at 10uM. In kind it is functional, HepG2. As to conditions: tested at 10 uM.
In the case of `CCCc1noc(CN2CCCCC2Cn2cncn2)n1` (stereo not drawn), the INHIBITION is 27.2%. As for `CN(CCc1ccccn1)Cc1nccn1Cc1ccccc1`, the INHIBITION is on record as 81.2%. For `FC(F)(F)c1ccc2nc([C@H]3CCN(C4CCC4)C3)[nH]c2c1`, the INHIBITION is recorded as 39.2%. Then `CCN1CCc2nc(N3CCOCC3)nc(NC(C)C)c2C1`, with 24%. As for `CN(Cc1ccc2c(c1)OCO2)Cc1nc(Cc2ccccc2)no1`, the INHIBITION is listed as 9.56%. In the case of `CCn1cnnc1C1CCN(C(=O)c2ccc3c(c2)nnn3C)CC1`, the INHIBITION is listed as 11.9%. For the molecule `CNC(=O)[C@@]12CCO[C@@H]1CCN(S(=O)(=O)c1cc(C)cc(C)c1)C2`, the INHIBITION amounted to 54.4%. Consider `O=C(c1cnn(-c2ccccc2F)c1)N1CCN(CCO)CC1`, for which the INHIBITION was found to be -10.3%.

For `O=C(CCN1C(=O)CCC1=O)NCC1(c2c(F)cccc2F)CCCC1`, the INHIBITION was determined as 25.6%. Consider `CCn1ncc2c1C(COC)CN(Cc1ccsc1)C2` (stereo not drawn), for which the INHIBITION stood at 62.6%. With `Cc1ccc(NC(=O)C2CSCN2C(=O)c2cccnc2)c(C)c1` (stereo not drawn), the INHIBITION stood at 0.8%. `c1ccc(C(NCc2nnc(-c3ccco3)o2)C2CCC2)cc1` (stereo not drawn): the INHIBITION came out at 50.8%. Regarding `O=C(c1cccs1)N1CCC2(CC1)CN(c1ccsc1)C(=O)CO2`, the INHIBITION amounted to 22.9%. Turning to `O=C1CCC[C@]2(CN(S(=O)(=O)C3CCCCC3)C[C@H]2c2cccnc2)N1`, the INHIBITION came out at -11.4%. The value for `COc1cccc(CN(C)c2ncc(C(N)=O)cc2Cl)c1` was 26.9%; that for `Cc1ccc(-c2nc(CN3CCn4c(nnc4C4CC4)C3)co2)cc1` was -25.9%.

As to `COCC1CN(C(=O)c2cccn2C)Cc2nccn2C1` (stereo not drawn), the INHIBITION is listed as 42.1%. The value for `CC(C)CN1CC2(CCN(C(=O)C(O)c3cccc(Cl)c3)CC2)CC1=O` (stereo not drawn) was -28.9%; that for `COc1ccc(NC2CCc3c2[nH]c(=O)n(C2CCCCC2)c3=O)cc1` (stereo not drawn) was 78.4%; that for `Cc1csc(CN2CC[C@H]3C[C@H](c4nnc(C)[nH]4)O[C@@H]3C2)n1` was 23.5%.

Regarding `Cc1nc(CNC(C)c2cccc(N3CCCC3=O)c2)cs1` (stereo not drawn), the INHIBITION is on record as 22.7%.

In the case of `c1ccc(-c2nnc(CN3CCOC(Cn4cccn4)C3)o2)cc1` (stereo not drawn), the INHIBITION turned out to be 0.914%. As to `CC(=O)N1CCN(CCNS(=O)(=O)c2cc(F)cc(F)c2)CC1`, the INHIBITION was 26.4%. Take `CC(=O)N1[C@H](CN(C)C)C[C@@H]2CN(C(=O)c3cnc(C)cn3)CC[C@@H]21`: the INHIBITION is reported as -50.4%.

As for `Cc1c(OCC(=O)NCc2ccccc2Cl)c(=O)ccn1C`, the INHIBITION is recorded as 39.6%. For the molecule `Cc1cc(C(=O)N2CCN(Cc3ccco3)C(CCO)C2)cc(=O)[nH]1` (stereo not drawn), the INHIBITION is recorded as 52.1%. `Cc1cccc(CN2CCC3(CCCN(C(=O)c4ccoc4)C3)C2=O)n1` (stereo not drawn): the INHIBITION was -3.52%. For the molecule `Cn1cc(CN2CCC(Cn3cc(-c4ccccc4)nn3)CC2)cn1`, the INHIBITION is on record as 48.8%. For the molecule `CC(C)Nc1ncnc2c1CCN(C(=O)NCc1cccc(F)c1)CC2`, the INHIBITION turned out to be 51.2%. For `COc1cc(N2CCC(c3nccn3Cc3ccccn3)CC2)ncn1`, the INHIBITION was determined as 8.97%. Consider `COc1cccc(OC)c1C(=O)NCC(c1cccn1C)N1CCCC1` (stereo not drawn), for which the INHIBITION worked out at 30%.

Take `COc1cc(N2CCCC(c3nccn3Cc3cccnc3)C2)ncn1` (stereo not drawn): the INHIBITION is given as 2.69%.

Consider `CC(C)(O)CCc1cccc(C(=O)NCCC2=CSC3=NCCCN23)c1`, for which the INHIBITION is 31.2%.

The record behind these values is ChEMBL document CHEMBL4513216, “Probing the Open Global Health Chemical Diversity Library for Multistage-Active Starting Points for Next-Generation Antimalarials” (ACS Infect Dis, 2020).
